# CF NFkB block = blocks PAF-induced NF-kB reporter in cystic fibrosis cells. 360,000 tested, 0.86% active. inhibition, % at 5 µM. AID 588850. KKLEB NF-kB-GFP reporter, GFP fluorescence overnight;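 active = at least 50% inhibition at 5 µM, scaled per plate between neutral and stimulator controls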;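 also: PAF is a Pseudomonas aeruginosa culture filtrate used as stimulus; plate controls were PAF-stimulated DMSO wells for no effect and unstimulated DMSO wells for full effect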
# TWEAK Fn14 block = TWEAK-Fn14 signaling inhibition; TWEAK-stimulated Fn14 reporter cells, luciferase luminescence, 8 h; inhibition, % at 10 µM; 360,000 tested, 2% active; in the data active = inhibition above about 50%
# HIF-2a block = blocks HIF-2a reporter activity; 360,000 tested, 0.72% active; inhibition, % at 18.8 µM; 786-0 RCC cells HIF-2a reporter, luciferase luminescence, overnight; AID 624352;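 active = inhibition of the luminescence signal of 40% or more relative to plate controls, in a single-dose primary screen at 18.75 µM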
# TROY signal inh = blocks TROY-dependent signaling in reporter cells. Q293 LMP1-TROYcd NF-kB luciferase reporter, 4 h. inhibition, % at 10 µM. 360,000 tested, 0.98% active;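 active = compounds whose plate-normalised and pattern-corrected inhibition of the luciferase reporter signal at the single screening dose is 50% or more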
# Peg3 prom inh-1 = inhibitors of Peg3 promoter; HeLa PEG-Prom luciferase reporter, luminescence, overnight; AID 588405; inhibition, % at 20 µM; 360,000 tested, 1.7% active;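 active = inhibition of at least 50% at 20 µM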
# KKLEB cytotox = CF airway cell cytotoxicity counter-screen; KKLEB CF airway cells viability, ATPlite luminescence, overnight; hits give low values; cells stimulated with P. aeruginosa culture filtrate; activity change (cytotoxicity), % at 5 µM; 360,000 tested, 0.36% active; AID 602141;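 active = corrected activity change at or below -50% at 5 µM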
# Peg3 prom inh-2 = confirmation of Peg3 promoter inhibitors | HeLa PEG-Prom luciferase reporter, luminescence, overnight | inhibition, % at 20 µM | AID 602417 | shares compounds with Peg3 prom inh-1 | 1,300 tested, 84% active;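 active = at 20 µM dose, 40% or more inhibition averaged across four replicates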
# Mdm2-MdmX confirm = Mdm2/MdmX (human) interaction inhibition, confirmed | shares compounds with HIF-2a block | AID 504601 | 740 tested, 99% active | inhibition, % at 8 µM | SaOS-2 split-luciferase Mdm2/MdmX complementation, luminescence;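 active = mean inhibition of the luminescence signal across two replicates at or above 26 percent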
# HIF-2a inh conf = confirmation of HIF-2a inhibitors. shares compounds with HIF-2a block. 786-0 RCC cells, HIF-2a luciferase reporter luminescence, overnight. inhibition, % at 18.8 µM. 1,800 tested, 56% active. AID 651580;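 active = mean inhibition across four replicates of at least 40 percent at the single tested concentration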
# HIF-1a counter = HIF-1a inhibition counter-screen for HIF-2a hits; shares compounds with HIF-2a block; MiaPaCa-2 HIF-1a luciferase reporter, desferoxamine, overnight; inhibition, % at 18.8 µM; 1,800 tested, 72% active; AID 651589;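 active = mean inhibition of the reporter signal across four replicates at the single tested dose of 50% or more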
# Starred values were filed as active, the others as inactive; · = not tested or not shown. An excerpt weighted towards active compounds, which were near 4% of everything screened.
SMILES,CF NFkB block,TWEAK Fn14 block,HIF-2a block,TROY signal inh,Peg3 prom inh-1,KKLEB cytotox,Peg3 prom inh-2,Mdm2-MdmX confirm,HIF-2a inh conf,HIF-1a counter
Cc1ccccc1-c1nc(-c2ccccn2)no1,-31.4,96.8*,59.9*,81.2*,63.3*,-38.8,57.6*,·,72.9*,66.2*
Cc1ccc(N(Cc2cc(=O)[nH]c3ccccc23)C(=O)CCl)c(C)c1,41.6,63.1*,18.9,-4.1,71.4*,-14.9,76.4*,101.0*,·,·
Cc1cnc(NC(=O)c2ccc3c(c2)OCCO3)s1,10.8,103.4*,77.3*,85.4*,87.1*,-58.0*,80.7*,·,90.2*,80.1*
Cc1cc2c(cc1C)-n1nnnc1C(N(Cc1ccccc1)Cc1ccccc1)C(=O)N2 (stereo not given),·,·,4.7,·,·,·,·,·,·,·
COc1ccc(N(C(=O)CCl)C(C(=O)NC2CCCCC2)c2cccnc2)cc1 (stereo not given),37.7,46.7,30.9,-13.4,99.7*,-41.6,98.9*,103.5*,·,·
COC(=O)Cc1[nH]n(-c2nc3ccccc3s2)c(=O)c1C(C)=Nc1ccc(Cl)cc1,10.9,16.7,85.1*,43.5,94.4*,-14.7,93.9*,·,93.1*,101.6*
Cc1ccccc1N1C(=O)c2cccc([N+](=O)[O-])c2C1=O,-1.9,-18.3,13.5,18.4,6.9,-0.1,·,·,·,·
COc1ccc(OC)c(NC(=O)C(C)OC(=O)c2cc3ccccc3[nH]2)c1 (stereo not given),-4.2,34.7,24.8,13.1,30.5,-7.5,·,·,·,·
O=C(O)c1ccc(N/N=C/c2ccc(OC(=O)c3ccccc3Cl)cc2)cc1,13.0,95.8*,81.2*,54.7*,64.4*,1.4,57.9*,·,84.2*,79.7*
CCCCC(=O)NC(c1ccccc1OC)c1ccc2cccnc2c1O (stereo not given),-17.2,-2.6,12.6,-9.8,62.5*,-6.7,68.6*,87.0*,·,·
COc1ccc(CCNc2oc(-c3ccco3)nc2C#N)cc1,18.7,13.2,-37.6,-26.9,-14.3,10.1,·,·,·,·
COc1ccc(-c2cc(-c3ccc(F)cc3)nc(N3CCN(C)CC3)n2)cc1,-18.7,-1.0,52.1*,-15.3,79.8*,-34.8,58.1*,·,1.1,70.5*
COc1ccc(S(=O)(=O)N2CCN(CC(O)COc3ccc(CC#N)cc3)CC2)cc1OC (stereo not given),-5.4,7.3,-0.4,-4.4,-2.7,1.4,·,·,·,·
O=[N+]([O-])c1ccc(-c2ccc(/C=N/Nc3nc(NCc4ccccc4)nc(N4CCOCC4)n3)o2)cc1,50.6*,-6.0,59.0*,-25.6,99.2*,-90.3*,80.0*,102.5*,15.9,41.3
O=[N+]([O-])c1nn(-c2ccc3c(c2)OCCO3)n(O)c1=Nc1ccc(Cl)cc1,-7.8,100.5*,61.0*,87.9*,71.9*,16.7,74.3*,·,76.9*,100.5*
COc1ccc(C(=O)c2coc(-c3ccccc3C(=O)O)c2C(=O)O)cc1,-5.0,-6.3,19.6,-16.4,-0.3,10.7,·,·,·,·
C[n+]1c(-c2ccccc2)cc2c(=Cc3ccccc3)c3ccccc3n21,46.5,73.9*,61.2*,27.6,102.8*,-28.7,95.5*,·,93.0*,104.0*
Cc1cc(N)n2ncc(-c3ccccc3)c2n1,7.6,-8.9,-268.5,-44.8,-277.6,-4.4,·,·,·,·
CSCCC(c1nnnn1C1CCCC1)N1CCN(C/C=C/c2ccccc2)CC1 (stereo not given),-12.1,-3.5,-2.4,18.5,1.6,-0.8,·,·,·,·
COc1ccccc1NC(=O)C(C)OC(=O)/C(=C/c1ccccc1)NC(C)=O (stereo not given),-8.6,9.6,2.9,-1.2,3.3,10.4,·,·,·,·
CCCCCCCC[n+]1c(C)n(-c2ccccc2)c2ccc(NC(C)=O)cc21,-13.9,-1.7,2.3,23.0,7.8,-9.3,·,·,·,·
CC(Oc1ccc(Br)cc1)C(=O)Nc1ccc(S(=O)(=O)NC2=NCCCCC2)cc1 (stereo not given),-12.5,6.0,-0.2,11.1,14.3,-14.0,·,·,·,·
Cc1ccc(C(=O)Nc2ncc([N+](=O)[O-])s2)cc1,31.3,99.9*,53.3*,79.9*,75.8*,-6.1,56.4*,·,79.6*,92.6*
Nc1ccc2c(c1)OC1(CCCC1)O2,13.8,90.1*,51.8*,67.9*,77.3*,11.3,55.6*,31.3*,18.8,78.7*
C=CCOc1cccc(C(=O)N2CCCC(CCC(=O)NCc3ccccc3F)C2)c1 (stereo not given),-8.5,-29.9,-37.3,-12.4,-30.1,8.8,·,·,·,·
SMILES,CF NFkB block,TWEAK Fn14 block,HIF-2a block,TROY signal inh,Peg3 prom inh-1,KKLEB cytotox,Peg3 prom inh-2,Mdm2-MdmX confirm,HIF-2a inh conf,HIF-1a counter
Cc1ccc(NC(=O)COC(=O)CCC2CCCC2)cc1S(=O)(=O)N1CCOCC1,12.3,9.7,6.5,4.6,-9.1,1.8,·,·,·,·
Cc1ccc(C23CC4CC(CC(NC(=O)NCCN(C)C)(C4)C2)C3)cc1,11.0,13.8,4.6,12.0,34.3,-7.3,·,·,·,·
Cc1ccc(C(=O)N/C(=C\c2ccc(Cl)cc2)C(=O)NCCN2CCOCC2)cc1,-5.2,14.5,8.0,-11.3,-3.6,2.4,·,·,·,·
CCCC(=O)NC(c1ccc(C)cc1)c1ccc2cccnc2c1O (stereo not given),-2.9,-4.6,11.3,19.2,63.0*,7.1,66.8*,89.2*,·,·
COc1ccc(-c2nsc3c(N4CCCCC4C)ncnc23)cc1 (stereo not given),-4.2,97.6*,83.7*,90.5*,97.1*,-46.3,84.9*,·,92.2*,102.5*
O=S(=O)(Nc1ccc(-n2cccc2)cc1)c1ccc(F)cc1,3.5,9.2,8.2,24.3,-0.2,0.0,·,·,·,·
COc1cccc2sc3ccc(C#CC4(N)CCCCC4)cc3c(=O)c12,-20.2,-51.3,-193.6,-58.3,-33.0,-16.9,·,·,·,·
Cc1nc(SCC(=O)N2c3ccccc3NC(=O)CC2C)c2c(C)c(C)sc2n1 (stereo not given),4.3,0.8,23.0,13.2,-6.2,-11.1,·,·,·,·
CCc1ccc(C(C(=O)NCc2ccc(F)cc2)N(C(=O)c2csnn2)C2CC2)cc1 (stereo not given),-4.6,6.7,8.0,-1.6,8.3,3.1,·,·,·,·
Cc1ccc(C(=O)O/N=C(\N)c2ccccn2)cc1,9.3,103.0*,62.1*,84.4*,106.5*,-22.0,76.8*,49.0*,·,·
CC(C)(C)c1ccc(C(=O)O/N=C(\N)c2ccccn2)cc1,47.2,103.1*,82.3*,89.2*,110.7*,-38.1,99.0*,·,85.4*,84.3*
Cn1nnnc1Sc1ncnc2scc(-c3ccc4c(c3)OCO4)c12,47.9,58.2*,62.8*,13.4,75.5*,-21.6,77.5*,·,40.0,77.5*

# Bioassay records as filed in PubChem.
